The full ranking holds about 25,000 sequences; the median of “ln(normalized median fluorescence intensity)” is about 9.3, and the highest 2% start at about 10. The sample as a whole holds a higher share of the highest values than the screen did.
tested on: PF3D7_0420300 AP2 domain 1 (GST-tagged); assay: gcPBM binding intensity (ln(normalized median fluorescence intensity)); higher = stronger DNA binding
How it was run: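 Binding intensity is defined as the maximum Masliner-normalised natural-log median intensity across replicate spots for either probe orientation. It was measured on an Agilent 4 × 180k array of primer-extended double-stranded 36-bp intergenic genomic probes and negative controls, to which GST-tagged P. falciparum DNA-binding domains made in E. coli were applied for 1 h in 1× PBS with 1% milk, 0.2 mg/ml BSA, 0.5% salmon testes DNA and 0.03% Triton X-100. Detection was by Alexa488 anti-GST antibody and scanning at 488 nm.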

Row | Sequence | gcPBM binding intensity (ln)
1 | AAAAACTATTGTAGGACACACAAAATTCCAATTTTA [CACACA_site1701] | 9.41
2 | AATGAAAATAAATTAACACACAATTTTAATATTGTT [CACACA_site1306] | 9.32
3 | ATTATTACACAACGTTGTACATTTCAATATTTTTAT [XGTACX_site5096] | 9.52
4 | AAAAAATAAATAAATACACACAAATCTATATTTATA [CACACA_site7243] | 9.51
5 | TAAATATATTTATACACACACACCAAAGCAATAGAT [CACACA_site7393] | 10.3
6 | TACATATTTTTCTTTTCACACATGGAAAAAAAAGGT [CACACA_site5146] | 9.11
7 | TGAGAGTTCTCATATGCACACAAAAAACTTTCATTT [CACACA_site7898] | 9.28
8 | ATAATAATTAACCTATGTACATAGGAAAGTCATAAA [XGTACX_site4387] | 9.29
9 | TTTTCTTTCTTGTTTCGTATATTATAAAAAAAAAAG [CACACA_negctrl_site854] | 8.96
10 | AACATTTTTAAATATATAAAAATATATATATATATA [XGTACX_negctrl_site551] | 8.97
11 | ATGGACAAAAAATATATACACACGAGGAAACCAACA [CACACA_site3726] | 10.1
12 | TAATAATAGAAACACACACACATAGACATATATATA [CACACA_site1307] | 10.1
13 | AAAAAAAAAAAAAGTACACACATACATATAAATATA [CACACA_site8533] | 9.72
14 | AAAAAACATACATACACACACATAAATATATATATT [CACACA_site2699] | 10.1
15 | TACACATACAGACATACACACATACACATATACACA [CACACA_site6918] | 9.88
16 | CAAGCACACGGACACACACACACACGCGCACGCACA [CACACA_site6307] | 10.2
17 | TATACATACATACATACACACACACCGATATATATA [CACACA_site7896] | 10.1
18 | TGCAACAAAATAAACACACACACACCCCCACAAAAA [CACACA_site3388] | 10.3
19 | ATAATACCCAAGCACACACACACACCGATATATATA [CACACA_site8344] | 10.4
20 | TTAACAAATAAACACACACACACACCCAAAAAAAAA [CACACA_site8068] | 10.1
21 | ATATATATTTATATATGTACATATTTTTGTGTATTT [XGTACX_site1183] | 9.55
22 | TTTTGTCTTATATGTTGTACAACGTAAACAAAAAAA [XGTACX_site4412] | 8.84
23 | AGTATACACAGACACACACACACATATATATATATA [CACACA_site8510] | 10.2
24 | TTTATTTTATCATTTGCACACGCACGCCCACATAAA [CACACA_site353] | 9.4
25 | TGCACGCACAGACACACACACAACTAAAAAATAATG [CACACA_site7250] | 9.72

Row | Sequence | gcPBM binding intensity (ln)
26 | TATATATATATATATACACACATATATACCTATATA [CACACA_site6085] | 9.31
27 | CTGAATGTATATATTTGTACATATATATATATATAT [XGTACX_site5557] | 9.16
28 | AACAATATATTGAATAGTACATATATATAAACATAT [XGTACX_site2811] | 9.46
29 | AAGGATATAACATACACACACACACCCATATATATA [CACACA_site4142] | 10.3
30 | ATAAAAAAAAGAAAAACACACACATATATATATATA [CACACA_site8243] | 9.61
31 | TTTTTTTTTTTTTTTTTTTTACCCCTTTTTCAAAAA [CACACA_negctrl_site1524] | 8.39
32 | AAAAAAAAAAAAAAAACACACACATACACCCAAAAA [CACACA_site7910] | 9.69
33 | ATTTTTCTTTTATTAACACACATATAAATAAATACA [CACACA_site2876] | 9.22
34 | CTTATATTAAAACACACACACGCACAAAACAGAAAT [CACACA_site1462] | 10.2
35 | CCAACATGCCCACGCACACACAAAAAAAGCATGCAT [CACACA_site4217] | 9.58
36 | AAAAAGGAGAAACACACACACACACCCATATATATA [CACACA_site905] | 10.2
37 | TTTTCAAAATAATATTATATCAAATGCTAAAAAGAA [TGCATGCA_negctrl_site588] | 8.96
38 | AAAAAGGATAAACACACACACACACCGATATATATA [CACACA_site8206] | 10.2
39 | AAAAGTTTTATTTAAATGAATTAATCTTTACTATAT [CACACA_negctrl_site282] | 9.07
40 | AAAAAAAATACATACACACACACACCCACATATATA [CACACA_site3561] | 10.1
41 | AATTAATGGAAACAAGTCAAATGATCTTTATGCATA [TGCATGCA_negctrl_site540] | 9.13
42 | ATATATATATATATATGTACATATTCACTTATATTT [XGTACX_site5324] | 9.18
43 | AACTTGTATATATACACACACACACTGTCTTTTTTT [CACACA_site1963] | 10.2
44 | AAAGTTTTAAGAAAATGTACATAAGTATACATATAT [XGTACX_site1293] | 9.18
45 | AGGATATGCAGACACACACACATATAGATTTATATA [CACACA_site7100] | 9.73
46 | TATAAGAAAAATAACACACACATAAACATAAATACA [CACACA_site5536] | 9.87
47 | CAACATTTGAGACACACACACATACAAACAAACAAA [CACACA_site7538] | 10
48 | ACATCAAGAATTATTAAGAATACGGATAGATAAAAT [GTGCAC_negctrl_site261] | 9.4
49 | TGGATATATGTAAAAATTGCAAGAAAGATAAAAGGA [CACACA_negctrl_site64] | 9.6
50 | TTAATATAAGCAAATACACACACACCGATATATATA [CACACA_site9269] | 10.2

Source: the supplement of paper PMC11417369
